In all, about 110,000 compounds were measured (“z-score”: median about -0.1, highest 2% from about 2 on). Only a selection was taken, and the highest values are over-represented in it overall. Activity calls are given as the source filed them.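 Rule for the calls: active = z-score in the third read window above 3 or below -3; inactive = the rest.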

The target in this assay is Metabotropic glutamate receptor 8 (Rattus norvegicus) (UniProt P70579). Kind of assay: rat mGluR8 modulators via GIRK flux, primary screen, cell-based, thallium flux, HTS (AID 488969). The following applies: HEK293 rat mGluR8, GIRK (G protein-gated inwardly rectifying potassium channel) thallium flux, FluoZin2; at 10 µM; stronger effect = higher value; submaximal glutamate (EC20) added with thallium.
Chain of Metabotropic glutamate receptor 8 (Rattus norvegicus) (P70579 whole entry, looked up): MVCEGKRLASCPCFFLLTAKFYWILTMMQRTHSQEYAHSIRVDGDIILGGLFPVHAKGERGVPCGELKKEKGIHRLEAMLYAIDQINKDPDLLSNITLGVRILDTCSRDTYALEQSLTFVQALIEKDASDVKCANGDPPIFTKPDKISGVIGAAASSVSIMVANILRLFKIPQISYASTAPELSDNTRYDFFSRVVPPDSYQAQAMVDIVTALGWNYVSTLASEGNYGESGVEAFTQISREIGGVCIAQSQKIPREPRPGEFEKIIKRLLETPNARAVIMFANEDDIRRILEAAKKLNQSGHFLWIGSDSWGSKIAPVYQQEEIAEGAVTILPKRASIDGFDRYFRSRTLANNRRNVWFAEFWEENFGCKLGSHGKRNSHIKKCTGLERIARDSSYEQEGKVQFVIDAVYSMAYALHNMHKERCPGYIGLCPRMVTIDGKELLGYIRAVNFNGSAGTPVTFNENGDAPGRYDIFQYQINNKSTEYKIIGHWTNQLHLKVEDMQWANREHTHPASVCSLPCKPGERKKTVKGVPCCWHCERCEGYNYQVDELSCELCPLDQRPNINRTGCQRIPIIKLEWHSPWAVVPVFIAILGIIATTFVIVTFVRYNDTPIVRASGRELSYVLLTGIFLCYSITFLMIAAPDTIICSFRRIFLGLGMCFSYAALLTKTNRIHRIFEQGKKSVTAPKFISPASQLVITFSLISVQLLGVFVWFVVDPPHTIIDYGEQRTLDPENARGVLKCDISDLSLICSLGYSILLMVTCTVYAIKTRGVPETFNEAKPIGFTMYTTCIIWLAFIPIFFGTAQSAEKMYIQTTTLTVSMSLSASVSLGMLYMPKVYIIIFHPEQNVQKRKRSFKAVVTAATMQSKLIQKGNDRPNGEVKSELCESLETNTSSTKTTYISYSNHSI
Take `N=c1c2c(-c3ccccc3)c(-c3ccccc3)n(Cc3ccco3)c2ncn1CCO`: the z-score turned out to be 0.759.

As for `C=CCn1c(SCC(=O)NCCC2=CCCCC2)nc2ccc(Cl)cc2c1=O`, the z-score was -0.151.

Turning to `Cc1ccc(S(=O)(=O)N2CCN(C(=O)N(c3ccccc3)c3ccccc3)CC2)cc1`, the z-score was -0.559.

In the case of `CCOC(=O)C1=C(C)Nc2nc3ccccc3n2C1c1ccccc1` (stereo unspecified), the z-score is 0.0404.

In turn, `CC(C)OC(=O)c1cccnc1N1CCN(c2ccc(F)cc2)CC1` showed a z-score of -0.216.

Compound `O=P(OC1CCCCC1)(OC1CCCCC1)C(O)c1ccccc1` (stereo unspecified) returned a z-score of -0.904.

`CCc1nc(C)cn1S(=O)(=O)c1cc(C)c(OC)cc1C` showed a z-score of 0.289.

On to `COCCCn1c(C)nnc1SCC(=O)NCc1ccco1`, for which the z-score is -0.305.

The compound `Cc1ccc(-n2c(C)nnc2SCC(=O)N2CCc3ccccc3C2)cc1` came in with a z-score of -0.994.

As for `CCN(CC)CC(=O)Nc1ccc2c(c1)Nc1ccccc1CC2`, the z-score came to 2.49.

In turn, `Cc1ccc(CNC(=O)c2ccccc2NS(C)(=O)=O)cc1` registered a z-score of -0.309.

Turning to `COC(=O)c1ccc(OC(=O)c2ccccc2F)cc1`, the z-score turned out to be 0.198.

`CCc1nnc(NC(=O)CSc2nnc(-c3ccncc3)n2C)s1`: the z-score was -1.78.

`COC(=O)c1ccccc1Oc1nc(Cl)cc(OC)n1` gave a z-score of -0.22.

Regarding `CSc1ccc(C(=S)N2CCN(CCO)CC2)cc1`, the z-score amounted to 0.0369.

The compound `Cc1cccc(NC(=O)Cc2cccs2)n1` had a z-score of -0.58.

Consider `C=CCNC(=S)NNC(=O)c1ccc(OCCC)cc1`, for which the z-score is 0.095.

On to `COc1ccc(S(=O)(=O)NC(C)C(=O)O)cc1` (stereo unspecified), for which the z-score is -0.408.

For the compound `CCCCOC(=O)c1ccc(NC(=O)c2ccoc2C)cc1`, the z-score is -0.0292.

The compound `Cc1ccc(C)c(/C=N/NC(=S)NCCc2ccccc2)c1` had a z-score of 1.17.

In turn, `CCOC(=O)C1=C(CSc2nc(-c3ccccc3)ccc2C#N)OC(N)=C(C#N)C1c1ccc(OC)cc1` (stereo unspecified) gave a z-score of 0.0604.

For `COC(=O)Nc1nnc(Cc2ccccc2)s1`, the z-score is -0.412.

`Cc1ccc(CNC(=O)CCCOc2cc(=O)n(C)c3ccccc23)o1` gave a z-score of -0.129.

`Cc1ccc2nc3sc(C(=O)N4CCCc5ccccc54)c(N)c3cc2c1` displayed a z-score of 0.484.

Turning to `C=CCNC(=S)NNC(=O)COc1ccc(Cl)cc1Cl`, the z-score is 6.1 (active).

On to `CC1(C)Cc2c(ccc3ccccc23)-c2nnc(-c3cccnc3)n21`, for which the z-score was 3.16 (active).

As to `CCOc1ccccc1C(=O)NC(CO)C(=O)O` (stereo unspecified), the z-score was -0.109.

Regarding `Cc1ccc2c(c1)NC(=O)CC(c1ccccc1)=N2`, the z-score was 8.23 (active).

Consider `Cc1cc(F)ccc1NCC(=O)Nc1ccccc1Br`, for which the z-score is 1.92.

`COc1ccccc1-n1c(SCC(=O)NC2CCS(=O)(=O)C2)nc2cc([N+](=O)[O-])ccc21` (stereo unspecified): the z-score was -0.116.

`CSCCC(NC(=O)c1ccccc1)C(=O)NC1CC1` (stereo unspecified) gave a z-score of 0.177.

`FC(F)(F)c1cccc(NC(=S)NNC(=S)NCc2ccccc2)c1` displayed a z-score of -0.388.

Take `C=CCN(CC=C)C(=S)NC(=O)c1ccc([N+](=O)[O-])cc1`: the z-score was 4.84 (active).

Regarding `O=S(=O)(Nc1ncccn1)c1ccc(Nc2ncnc3ccccc23)cc1`, the z-score worked out at 0.439.

Consider `CCSc1cc(N2CCCC2)nc(-c2ccccc2Cl)n1`, for which the z-score is -0.31.

On to `CCC(NC(=O)Nc1nnc(C(F)(F)F)s1)(C(F)(F)F)C(F)(F)F`, for which the z-score came out at 0.241.

With `CCCc1nc(SCC(=O)N2CCN(c3ccccc3)CC2)c2c(=O)n(C)c(=O)n(C)c2n1`, the z-score turned out to be 2.39.

With `CCOC(=O)C(CC)(CC)/C(C)=N/NC(=O)CC#N`, the z-score was 0.316.

In turn, `COc1cc(NC(=S)Nc2cccnc2)cc(OC)c1OC` registered a z-score of -0.192.

Take `COc1nccnc1NS(=O)(=O)c1ccc(N=Cc2c(C)[nH]n(-c3ccccc3)c2=O)cc1`: the z-score was -0.188.

Take `COC(=O)C1CCCN1S(=O)(=O)c1ccc2ccccc2c1` (stereo unspecified): the z-score came out at 2.41.

`Cc1cc(NC(=O)C(C)Oc2ccc(Cl)cc2Cl)n(-c2ccccc2)n1` (stereo unspecified) registered a z-score of -0.237.

The compound `COC(=O)c1ccc2c(=O)n(CCO)c(=S)[nH]c2c1` returned a z-score of 0.000255.

Take `N=c1c2c3c(sc2ncn1Cc1ccccc1)CCCC3`: the z-score came out at 0.187.

Compound `Cc1cc(Cl)ccc1OC(C)C(=O)Nc1ccc([N+](=O)[O-])cn1` (stereo unspecified) showed a z-score of 2.07.

As for `Cc1cccc2cc(/C=N/NC(=O)c3ccccc3O)c(Cl)nc12`, the z-score was determined as 0.0387.

`COc1ccccc1C(=O)NC(=S)N1CCCc2ccccc21` gave a z-score of -0.0293.

As for `O=C(COc1ccccc1)NC(=S)Nc1cccc(NC(=O)c2ccccc2Cl)c1`, the z-score is -0.164.

`Cc1ccc(C(=O)CNc2cccc(Cl)c2)cc1` displayed a z-score of -0.0331.

Compound `CCC(C)c1ccccc1NC(=O)COC(=O)c1ccc2[nH]c3c(c2c1)CCCC3` (stereo unspecified) yielded a z-score of -0.0793.

With `COc1cc(C(=O)NCC(=O)N/N=C/c2cccs2)cc(OC)c1OC`, the z-score turned out to be -0.174.

`CCOCCCn1c(=N)c(C(N)=S)cc2c(=O)n3cccc(C)c3nc21` yielded a z-score of 2.

Compound `c1ccc(CSc2nnnn2-c2ccccc2)cc1` came in with a z-score of -0.542.

`CC(=O)c1nc(N2C(=O)CC(Cc3cc(C)cc(C)c3)C2=O)sc1C` (stereo unspecified) displayed a z-score of 2.19.

Consider `CCOc1ccc(-c2cn3ccccc3n2)cc1[N+](=O)[O-]`, for which the z-score is 0.461.

With `CCCCCCC(=O)NC(Nc1ccc(S(N)(=O)=O)cc1)C(Cl)(Cl)Cl` (stereo unspecified), the z-score amounted to -0.259.

`Cc1cccc(-c2n[nH]c(=S)n2Cc2ccccc2)c1`: the z-score turned out to be 1.74.

The compound `CCCCOC(=O)c1ccc(NC(=O)Nc2ccc(OC)c(OC)c2)cc1` returned a z-score of -0.113.

In turn, `S=c1[nH]nc(Cc2sc(-c3ccccc3)nc2-c2ccccc2)o1` gave a z-score of 0.186.

The compound `CCn1nnc(-c2ccccc2NC(=O)c2cc(OC)c(OC)c(OC)c2)n1` returned a z-score of -1.03.

Regarding `COc1ccc(Cl)cc1NC(=O)NC(C)c1ccncc1` (stereo unspecified), the z-score was -0.275.

`C=CCNC(=S)Nc1ccc(F)cc1F` displayed a z-score of -0.172.

In turn, `CCOc1ccc(N=Cc2c(C)[nH]n(-c3nc4ccccc4[nH]3)c2=O)cc1` came in with a z-score of 0.0911.

On to `Cc1cccc(C(=O)NCC2CCCO2)c1` (stereo unspecified), for which the z-score is 2.21.

Take `COc1ccc(/C=C/C(=O)Nc2nc(N)n(-c3ccccc3)n2)cc1`: the z-score is -0.0927.

In turn, `CC(C)CCNC1=CC(=O)CC(c2ccccc2)C1` (stereo unspecified) gave a z-score of 2.1.

Turning to `COc1ccc(S(=O)(=O)N2CCC(CN3C(=O)c4cccc5cccc(c45)C3=O)CC2)cc1`, the z-score was -0.138.

The compound `Cc1ccc(C)c(-c2cc(C(=O)NCc3cccs3)c3ccccc3n2)c1` showed a z-score of -0.0338.

`CC(C)c1ccccc1N=C1SCCN1C1CCS(=O)(=O)C1` (stereo unspecified) yielded a z-score of 0.193.

Regarding `COc1ccc(-c2oc3ncnc(NCCN4CCOCC4)c3c2-c2ccc(OC)cc2)cc1`, the z-score amounted to -0.338.

For the compound `CC1CCc2c(sc(NS(=O)(=O)c3ccccc3)c2C(=O)OC(C)C)C1` (stereo unspecified), the z-score is 8.13 (active).

In the case of `CCOC(=O)Cc1csc(NC(=S)NC(=O)c2ccccc2)n1`, the z-score was 10.6 (active).

Compound `Cc1ccc(Nc2ccc(S(=O)(=O)N3CCOCC3)cc2[N+](=O)[O-])c(C)c1` yielded a z-score of 1.29.

`CCN=c1scc(-c2ccco2)n1/N=C/c1ccc(O)cc1`: the z-score was 6.24 (active).

Consider `Cc1cccc(NC(=S)NC(=O)c2cccs2)n1`, for which the z-score is 5.04 (active).

With `CCOc1cc(/C=C2/NC(=O)N(CC(=O)Nc3cccc(C)c3)C2=O)ccc1O`, the z-score is -0.784.

Take `Cc1ccccc1Nc1nc(N)nc(CSc2nc3ccccc3c(=O)n2C)n1`: the z-score was 0.919.

In the case of `CC(C)C(c1nnnn1Cc1ccco1)N1CCN(C2CCCC2)CC1` (stereo unspecified), the z-score is -0.255.

`CS(=O)(=O)C1=NSC2=NC(=O)/C(=C\c3cccn3-c3ccc(Cl)cc3)C(=N)N21` displayed a z-score of -0.377.

As for `CCOc1ccc(C2=NNC(c3cccs3)=Nc3ccc(OC)cc32)cc1`, the z-score is 3.11 (active).

In turn, `CCNc1nc(NC(C)CC)nc(Oc2ccc(=O)[nH]n2)n1` (stereo unspecified) displayed a z-score of -0.162.

As for `COC(=O)NC(=S)Nc1ccc(Oc2ccc(Cl)cc2Cl)c(Cl)c1`, the z-score was 3.69 (active).

The compound `CCN(CC)S(=O)(=O)c1ccc(N=Nc2c(C)[nH]n(C(N)=S)c2=O)cc1` yielded a z-score of 0.608.

The compound `S=c1[nH]c2ccc(Cl)cc2[nH]1` had a z-score of 0.488.

Take `C/C(CC(O)c1ccc2ccccc2n1)=N/O` (stereo unspecified): the z-score was 5.27 (active).

With `CCCN(CCC)C(=S)NC(=O)c1ccc(Cl)cc1Cl`, the z-score was 14.4 (active).

In turn, `CN(C)C(=O)c1ccc(Oc2ccc(C(=O)N(C)C)cc2)cc1` displayed a z-score of 2.6.

With `COc1ccc(C)cc1NC(=S)NNC(=O)c1ccccc1Cl`, the z-score was found to be 0.678.

Turning to `CCOC(=O)Cc1csc(NC(=S)NC(=O)c2cccc([N+](=O)[O-])c2)n1`, the z-score is 0.802.

On to `N#Cc1cc([N+](=O)[O-])cnc1Nc1ccccc1`, for which the z-score is -0.521.

The compound `Cn1nc(C(=O)NC2CCCCCC2)ccc1=O` returned a z-score of 1.32.

`CC(=O)Cc1nsc(NC(=O)c2cc(-c3ccc(Cl)c(Cl)c3)oc2C)n1` came in with a z-score of -0.22.

Compound `COc1ccc(OCC(=O)Nc2ccc(C)cc2)cc1` displayed a z-score of -0.351.

On to `CCSc1ncnc2sc3c(c12)CCC3`, for which the z-score is -0.0891.

Take `C#CCN(C)CC/C=C1\c2ccccc2CSc2ccccc21`: the z-score is 1.63.

Regarding `O=C(CSCCO)Nc1cccc(C(F)(F)F)c1`, the z-score was 0.657.

Turning to `CCN(CC)C(=O)CSc1nnc(-c2ccccc2)c(-c2ccccc2)n1`, the z-score amounted to -0.489.

Compound `Cc1cc(C)cc(NC(=O)C(Nc2ccccc2)c2ccccc2)c1` (stereo unspecified) returned a z-score of 0.168.

Compound `CC(C)OC(=O)c1c(NC(=O)c2ccco2)sc2c1CCCCC2` had a z-score of -0.501.

As to `Cc1cccc(OCC(=O)Nc2sc3c(c2C#N)CCC3)c1`, the z-score was -0.312.

For `CC(C)(C)n1nc2c(c1NC(=O)c1ccccc1F)CS(=O)C2` (stereo unspecified), the z-score was -0.492.

`c1csc(Cn2c(-c3cccs3)nc3ccccc32)c1` registered a z-score of -1.65.

In the case of `CCOC(=O)CSc1ncc(-c2ccccc2)cn1`, the z-score was -0.0802.

The compound `Cc1ccc2oc(=O)c(/C=C(\O)c3sc(C)nc3C)nc2c1` displayed a z-score of -0.168.

`CCOC(=O)c1cnc(SCC(=O)Nc2nc(C)c(C)s2)nc1N`: the z-score is 3.65 (active).

As for `O=C(Cn1cnc2c(nnn2Cc2ccc(F)cc2)c1=O)N1CCN(c2ccccc2)CC1`, the z-score is -0.0198.

With `C=CCNC(=S)NNC(=O)c1ccccc1`, the z-score was found to be -0.00102.

Compound `Cc1noc(C)c1S(=O)(=O)N1CCCC(C(=O)N2CCC(C)CC2)C1` (stereo unspecified) came in with a z-score of 1.01.

For `COCCCNCC1C(Oc2ccc(Cl)cc2)C(=O)N1c1ccccc1C` (stereo unspecified), the z-score came to 0.258.

`O=C(COC(=O)c1cccs1)c1ccc2c(c1)OCCO2` had a z-score of -0.579.

For `CCc1ccc2[nH]c(O)c(N=Nc3nc(-c4ccccc4)cs3)c2c1`, the z-score is 2.89.

(Values after PubChem BioAssay AID488969 (Vanderbilt High Throughput Screening Facility, 2010).)
